Measured values: PubChem BioAssay AID2707 (National Center for Advancing Translational Sciences (NCATS), 2010)
This is one part of the list. Activity calls are given as the source filed them.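 The calls were made as follows: active = potency below 100 µM; inconclusive = dose-dependent response but potency above 100 µM; inactive = the rest.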

These molecules were tested against 4'-phosphopantetheinyl transferase ffp (Bacillus subtilis) (UniProt Q9F4F7) (assay: Gel-Based Assay for Inhibitors of Bacillus subtilis Sfp phosphopantetheinyl transferase (PPTase)). Details: purified Sfp, gel-based phosphopantetheinylation read-out.
4'-phosphopantetheinyl transferase ffp (Bacillus subtilis), sequence (Q9F4F7 whole entry, looked up): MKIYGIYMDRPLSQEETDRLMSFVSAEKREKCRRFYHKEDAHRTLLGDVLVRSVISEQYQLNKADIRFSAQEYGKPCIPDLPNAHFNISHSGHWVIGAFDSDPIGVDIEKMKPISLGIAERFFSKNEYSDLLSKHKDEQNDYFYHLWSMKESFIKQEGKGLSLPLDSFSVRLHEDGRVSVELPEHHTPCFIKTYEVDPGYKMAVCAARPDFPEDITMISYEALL
Source text: The covalent attachment of a phosphopantetheinyl (4'-PP) arm to a variety of synthases and other proteins is a key posttranslational protein modification. The 4'-PP is installed on the proteins post-translationally from coenzyme A (CoA) on a conserved serine residue by action of phosphopantetheinyl transferase (PPTase) enzymes. Phosphopantetheinylation is essential for synthase activity, and removal of the PPTase gene precludes natural product synthesis in microorganisms, or in the case of fatty acid biosynthesis, renders the organism unviable. PPTase enzymes belong to a distinct structural superfamily. Within bacteria, these enzymes are grouped into two classes based upon primary structure, the AcpS-Type and Sfp-Type PPTases. […]
In this assay, compounds were evaluated by monitoring of fluorescence transfer to whole carrier protein substrates via polyacrylamide gel electrophoresis. […]
A DMSO solution of confirmed hits (0.5 microL) was added to a 1.33X enzyme solution (15 microL, containing 26.6 nM Sfp, 66 mM HEPES, 13.3 mM MgCl2, 0.0133% NP-40, 0.133% BSA, pH 7.6). […] Following the run, gels were imaged with a Chemi-Doc Plus imager (Bio-Rad, Hercules, CA) and band intensity quantified using the ImageJ software package. […]
Cc1nn2c(c1-c1ccccc1)N=C(c1ccco1)CC2c1ccccc1 (configuration not stated) was tested, and the outcome was “inactive”. With CCCOC(=O)Nc1sc2c(c1C(=O)OCC)CCC2 the outcome was “inactive”.
